Most compounds without a hit are left out; they make up all but 10% or so of the library.
HP1b binding inh – HTS for Inhibitors of HP1-beta Chromodomain Interactions with Methylated Histone Tails; Chromobox protein homolog 1 (Homo sapiens), P83916; AlphaScreen HP1-beta / biotin-H3K9me3 peptide binding; Potency, µM (series often up to 114 µM), actives largely listed as inhibitors; actives 0.56% (n = 390,000); AID 540317, 2011; further: nearly all actives have a fitted effect of over 70% in size
Target sequence (P83916 whole entry, looked up): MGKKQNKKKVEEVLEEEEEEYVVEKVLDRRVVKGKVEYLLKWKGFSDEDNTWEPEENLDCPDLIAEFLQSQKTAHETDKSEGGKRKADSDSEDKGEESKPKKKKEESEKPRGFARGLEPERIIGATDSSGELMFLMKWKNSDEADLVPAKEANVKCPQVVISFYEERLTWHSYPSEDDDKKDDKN
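Compound inhibition of the preformed complex between 50 nM HP1-beta and 50 nM biotinylated H3K9me3 peptide was read by AlphaScreen. Buffer was PBS pH 7.4 with 0.01% Tween-20. Incubations ran 30 min at room temperature, with 10 ug/mL donor/acceptor beads.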
JMJD2A Tudor – qHTS Assay for Inhibitors of JMJD2A-Tudor Domain; AID 504339, 2011; actives 4.4% (n = 390,000); AlphaScreen JMJD2A-Tudor / H3K4me3 peptide binding; Lysine-specific demethylase 4A (Homo sapiens), O75164; Potency, µM (highest dose often 114 µM), hits mostly inhibitors; further: nearly all actives have a fitted effect of over 50% in size
G9a block – qHTS Assay for Inhibitors of Histone Lysine Methyltransferase G9a. Histone-lysine N-methyltransferase EHMT2 (Homo sapiens), Q96KQ7. G9a H3K9 monomethylation, AlphaScreen, 2 h. Potency, µM (series often up to 102 µM), hits mostly inhibitors. actives 8.8% (n = 350,000); further: nearly all actives have a fitted effect of over 75% in size
Target sequence (Q96KQ7 913-1193 limits assumed): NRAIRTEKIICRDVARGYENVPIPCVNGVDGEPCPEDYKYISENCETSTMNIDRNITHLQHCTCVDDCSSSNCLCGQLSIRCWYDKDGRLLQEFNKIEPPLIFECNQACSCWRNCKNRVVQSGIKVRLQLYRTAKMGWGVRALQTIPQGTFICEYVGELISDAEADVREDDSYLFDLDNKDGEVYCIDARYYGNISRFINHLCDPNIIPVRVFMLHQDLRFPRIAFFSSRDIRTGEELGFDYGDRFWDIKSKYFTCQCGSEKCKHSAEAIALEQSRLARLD
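AlphaScreen read-out: biotin-H3K9 peptide (500 nM) methylation by 20 nM enzyme with 20 uM SAM, 2 h at room temperature after 15 min compound preincubation; anti-monomethyl H3K9 antibody plus donor/acceptor beads, 10 min dark.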
Six1-Eya2 blk – qHTS Assay for Inhibitors of the Six1/Eya2 Interaction | Homeobox protein SIX1 (Homo sapiens) + Protein phosphatase EYA2 (Homo sapiens), … | AlphaScreen GST-Six1/His-Eya2 binding, biochemical; stronger effect = lower value | activity change, % (concentration not given with the values) | actives 0.56% (n = 360,000) | AID 651725, 2012; in the data active means activity change below about -65%; inconclusive means mostly about -30% to -63%
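Compounds are tested against tagged Six1 and Eya2 proteins bridged by glutathione donor and nickel acceptor beads; after a one-hour incubation at 37 °C without light, AlphaScreen emission is recorded.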
CtBP-E1A inh – qHTS Assay for Inhibitors of the CtBP/E1A Interaction; activity change, % (no concentration beside the values); CtBP / adenovirus E1A interaction (AlphaScreen); AlphaScreen GST-E1A/His-CtBP binding, 1536-well; stronger effect = lower value; actives 0.49% (n = 340,000); in the data active means activity change below about -65%; inconclusive means mostly about -30% to -63%
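In 5 uL wells, 23 nL compound meets equimolar GST-E1A and His-CtBP (5X stock 125 nM each) for 2 h, 37 °C. Beads (5X, 50 ug/mL) then 1 h, 37 °C, dark.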
BAZ2B inh – qHTS Assay for Inhibitors of BAZ2B; AlphaScreen BAZ2B-H3K14Ac peptide displacement; Bromodomain adjacent to zinc finger domain protein 2B (Homo sapiens), Q9UIF8; Potency, µM (highest dose often 114 µM), usual class: inhibitors; actives 4.4% (n = 360,000); further: nearly all actives have a fitted effect of over 60% in size
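Inhibition is scored as reduced AlphaScreen emission. The BAZ2B/b-H3(5-23)K14Ac complex (50 nM each) in PBS pH 7.4, 0.01% Tween-20 meets compound (up to 110 uM) for 30 min at RT before bead addition.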
Hits are given with their value; 0 = inactive; ? = inconclusive; - = no result given; ! = not confirmed by another sample; [ ] = another dose, or the depositor's remark. Unless noted, the call rests on the fitted dose curve; in most records, active means well fitted inhibition curve with a large enough effect; inconclusive means small, poorly fitted or top-dose-only effect; inactive means no such curve, though single readings can be large or run the other way.

SMILES	HP1b binding inh	JMJD2A Tudor	G9a block	Six1-Eya2 blk	CtBP-E1A inh	BAZ2B inh
CN1C(=O)/C(=C/c2cn(CC(=O)N3CCCCC3)c3ccccc23)c2ccccc21	-	-	11µM	-	-	?
Cc1cc(C)cc(NC(=O)c2sc3nc(-c4ccccc4)cn3c2C)c1	0	0	0	-	-	0
COc1ccc(C(=O)CC(=O)c2ccccc2O)cc1	0	0	0[0.501 µM]	0	0	0
COc1ccc(/C=C/C(=O)OCC(=O)Nc2ccc(N3CCOCC3)cc2)cc1OC	0	0	0	0	-	0
COc1ccccc1CNC(=O)CCNS(=O)(=O)c1cc(Br)cnc1N	0	?	0	0	0	0
O=C(O)c1ccc(-c2ccc(/C=C3\NC(=O)N(Cc4ccc(Cl)cc4)C3=O)o2)cc1Cl	32µM	32µM	20µM	?	0	22µM
Cc1nnc(N/N=C/c2cccc(OCc3ccc(Cl)c(Cl)c3)c2)n1N	0	?	10µM	0	0	?
Cc1ccc(-c2cc(N)n(-c3ccccc3)n2)cc1	0	0	?	0	0	0
O=C(Nc1cccc(F)c1)c1ccc(-c2ccccc2Cl)o1	0	0	56.2µM	0	0	?
CCOC(=O)C(=NC(C)CC)NNc1ccc(Br)cc1 (stereo not given)	0	?	13µM	0	0	?
O=S1(=O)CC(N2CCSCC2)CN1Cc1cn(Cc2ccc(Cl)cc2)nn1 (stereo not given)	-	-	-	0	0	-
CSc1ccccc1NC(=O)CSCc1ccc(C)cc1	0	0	-	0	0	0
O=C(CCc1ccccc1)N=C1SC2CS(=O)(=O)CC2N1Cc1ccccc1 (stereo not given)	0	0	0	0	0	0
Cc1[nH]c2ccccc2c1/C=N\NC(=O)CNc1ccc2c(c1)OCO2	?	?	10µM	0	0	45µM
COC(=O)c1[nH]c2ccc(C)cc2c1NC(=O)Nc1ccc(OC)cc1	0	0[11.4 µM]	44.7µM	0	0	0
Cc1ccc(C(=O)COC(=O)c2cc(-c3ccccc3)nc3ccccc23)cc1C	0	0	0	-	-	0
CCOC(=O)CC1C(=O)NCCN1C(=O)c1cccc(OC)c1 (stereo not given)	0	0	0	0	-	0
Cc1cc(=O)[nH]c(N/N=C2/CCCC/C2=C\c2ccccc2)n1	0	0[11.4 µM]	45µM	0	0	0
CCOC(=O)C1CCN(C(=O)C2CCN(S(=O)(=O)c3c(C)noc3/C=C/c3ccc(C)cc3)CC2)CC1	0	0	0	-	-	0
CCOC(=O)C1=C(C)N(CCCCCC(=O)O)C(=O)NC1c1ccc(Br)cc1 (stereo not given)	0	?	50µM	0	0	0
Cc1[nH]nc(-c2cccnc2)c1N=NN(C)C	0	0	-	0	0	-
Cc1cccc(C(=O)n2c(=S)nc3ccccn32)c1	0	0	2.2µM	0	0	0
CCOc1ccccc1CNCCNCC(C)O (stereo not given)	0	0	?	0	0	0
CC(C)(C)NC(=O)C(c1ccc(F)cc1)N(CCc1ccccc1)C(=O)c1ccn[nH]1 (stereo not given)	0	28µM	0[12.7 µM]	0	0	0
CCN(CC)CCn1c2ccccc2c(=O)c2c(O)ccc(O)c21	40µM	45µM	-	-69	0	-
SMILES	HP1b binding inh	JMJD2A Tudor	G9a block	Six1-Eya2 blk	CtBP-E1A inh	BAZ2B inh
CCOc1cc(C=NNC(=O)c2cccc(S(=O)(=O)N3CCCC3)c2)ccc1O	0	0	-	-66	-	-
CN(C1=C(N2CCCCC2)C(=O)c2ccccc2C1=O)c1ccccc1	?	4µM	3.5µM	-83	0	2.8µM
O=C(Nc1cccc(F)c1)c1ccc(-c2ccccc2)s1	0	0	0	-	-	0
COC(=O)c1ccc(-n2c(C)cc(C(=O)COC(=O)CNS(=O)(=O)c3ccc(C)cc3)c2C)cc1	0	22.4µM	?	0	0	0
O=C(CSc1oc(-c2ccco2)nc1S(=O)(=O)c1ccc(F)cc1)NCC1CCCO1 (stereo not given)	0	0	?	0	0	0
CCOC(=O)c1c(NC(=O)c2ccc(S(=O)(=O)N(CCOC)CCOC)cc2)sc2c1CC(C)(C)NC2(C)C	0	0	0	-	-	0
CCOCCCn1c(=N)c(C(=O)NC2CCCC2)cc2c(=O)n3cccc(C)c3nc21	0	0	0	-	-	0
CC1CCN(CC(=O)Nc2ccc(S(=O)(=O)N3CCCCC3)cc2)CC1	0	0	-	0	0	0
Cc1ccc(C(=O)NCC(=O)OCC(=O)c2c(N)n(C)c(=O)n(C)c2=O)cc1C	0	0	-	0	0	-
NC(=O)N/N=C\c1cc(Br)ccc1O	0	0	0	0	0	0
CCN(CCCNC(=O)CC(C(=O)N1CCc2ccccc21)n1ccnc1)c1cccc(C)c1 (stereo not given)	0	50µM	?	0	0	0
COc1ccc(C(=O)Oc2ccc(C3NC(=O)c4c(sc5c4CCN(C)C5)N3)cc2OC)cc1 (stereo not given)	?	56µM	0	-	-	0
C=CCCC(=O)N1C[C@@H](CO)[C@@H](NC)C[C@H]1c1ccccc1Br	-	-	-	0	0	-
Cc1cc(=O)oc2cc(OCC(=O)N/N=C/c3ccccc3O)ccc12	0	0	0	0	0	0
CCCC(=O)n1nc(-c2ccco2)nc1SCc1ccccc1	0	0	0	0	0	0
COc1ccc(OCCN(C)Cc2c(O)ccc3ccccc23)cc1	0	?	7.1µM	0	0	0
